In all, about 270,000 compounds went through this assay and about 1,100 (0.41%) were called active. Not shown: some 3% with an inconclusive outcome. The full list was thinned out, with actives kept by preference. Unmarked numbers belong to inactive results. Calls come from the whole dose curve.
Experiment: qHTS Assay for Inhibitors of Influenza NS1 Protein Function; note: actives are rising curves; nearly all actives have a fitted effect of over 50% in size
Conditions: series mostly up to 46.1 µM; activity, positive = more growth: at the top concentration
From the text: NIH Chemical Genomics Center [NCGC]
NIH Molecular Libraries Probe Centers Network [MLPCN]
Assay Submitter (PI): Daniel Engel
Influenza is a world-wide public health problem and emerging forms of the virus have the potential to cause a pandemic of equal or greater magnitude to the outbreaks recorded in 1918, 1957 or 1968. Vaccine development is proceeding and there also exist two classes of anti-influenza compounds. However these therapeutic modalities are neither fully effective nor widely enough available to fulfill global needs. In addition their potential usefulness against newly emergent strains is not known. Efforts are needed to develop novel agents against influenza virus, including broad-spectrum agents. Identification of small molecules that inhibit NS1 function either directly or by interfering with specific cellular pathways may be a key to increasing our defense against the virus.
We have miniaturized and optimized a cell based assay in which NS1 from influenza A is expressed in the budding yeast S. cerevisiae. NS1 is a multi-functional protein that counters the host innate immune response and facilitates viral versus cellular gene expression. Expression of NS1 causes a pronounced slow growth phenotype in yeast due to its intrinsic molecular activities. Small molecules that suppress the slow growth phenotype can be identified by a straightforward growth recovery assay using optical density (OD) as the measurement. The same yeast strain not expressing NS1 was used as positive control in the yeast growth recovery assay.
The yeast S. cerevisiae control and NS1 expressing cells were kindly supplied by laboratory of Dr. Daniel Engel, University of Virginia. Yeast starter cultures were stored in single use aliquots at -80C.
1. Yeast culture medium per liter: 1.2 g Yeast Nitrogen Base (w/out amino acids and Ammonium Sulphate), 5.0g Ammonium Sulphate, 0.77g -URA DO (drop-out) Supplement, adjust pH to 6.0. Adjust to 2% glucose prior to inoculating with yeast.
2. Yeast assay medium: 1.2 g Yeast Nitrogen Base (w/out amino acids and Ammonium Sulphate), 5.0g Ammonium Sulphate, 0.77g -URA DO (drop-out) Supplement, adjust pH to 6.0. Adjust to 2% D-galactose prior to inoculating with yeast.
1. Inoculate 100 mls of yeast culture medium with 1 ml of frozen yeast aliquote. Incubate overnight at 30C, 250RPM.
2. Harvest overnight culture at 4000 RPM and wash pellet with 15 mls H2O 3x.
3. Re-suspend washed pellet in 10 mls of yeast assay medium.
4. Prepare a 1:100 dilution of re-suspended culture in yeast assay medium.
5. Dispense 3.5 ul per well of reagents in step 4 in columns 2-48 in a black clear bottom 1536 well plate.
6. Dispense 3.5 ul per well of yeast assay medium in column 1 only.
7. Transfer 23 nl of compound per well.
8. Dispense 3.5 ul per well of yeast assay medium in columns 1-48.
9. Read plate using Viewlux protocol for optical density 600 (OD600) using excitation filter 600nm.
Potency is the fitted concentration of half-maximal effect.

| Structure (SMILES) | Potency | activity, positive = more growth [%] |
| --- | --- | --- |
| COc1ccc(/C=C2\SC(=O)N(CCC(=O)NC3CCS(=O)(=O)C3)C2=O)cc1 (configuration not stated) |  | -18.3 |
| CCN1CCN(c2nc(Nc3cc(OC)ccc3OC)nc(Nc3cc(OC)ccc3OC)n2)CC1 |  | -1.81 |
| O=C(CSc1nnnn1C1CCCC1)N1CCCCC1 |  | 4.51 |
| O=[N+]([O-])c1ccc(O)c(/C=N/Nc2ccccc2[N+](=O)[O-])c1 |  | -3.57 |
| CCC1CCCCN1CCCNC(=O)Cn1nc(-c2ccccc2)ccc1=O (configuration not stated) |  | -10.3 |
| COc1ccccc1NC(=O)CN1CCN(S(=O)(=O)c2ccc(Br)cc2)CC1 |  | -5.14 |
| CCOC(=O)c1ccccc1N1C(=O)C2Sc3[nH]c(=O)sc3C(/C=C/c3ccccc3)C2C1=O (configuration not stated) |  | 27 |
| Cc1cccnc1CC(C)NC(=O)c1cc(COc2cncc(Cl)c2)on1 (configuration not stated) |  | -7.9 |
| O=C(N/N=C\c1cc2c(cc1Cl)OCO2)c1ccc(Br)s1 |  | -1.29 |
| Cc1ccsc1/C=N/NC(=O)Cc1cc(=O)[nH][nH]1 |  | 14.1 |
| CC(C)(COC(=O)Nc1ccccc1)COC(=O)Nc1ccccc1 |  | -46.3 |
| CN(CC(=O)Nc1ccc(F)cc1)C(=O)c1ccc(-c2ccc(Cl)cc2)o1 |  | -54 |
| O=C(N[C@@H](Cc1ccccc1)C(=O)OCc1ccccc1)c1nc[nH]c1C(=O)N[C@@H](Cc1ccccc1)C(=O)OCc1ccccc1 |  | 6.79 |
| COc1ccc(C2CC(c3cccs3)=NN2C(=O)COC(=O)c2cc3ccccc3cc2O)cc1OC (configuration not stated) |  | 24.1 |
| COc1ccc(C(C(=O)NC2CCCCC2)N(C(=O)Cc2c[nH]c3ccccc23)c2ccccc2)cc1OC (configuration not stated) | 11.2 µM (active) |  |
| FC(F)(F)C1CCCN(c2nsc3ccccc23)C1 (configuration not stated) |  | -121 |
| COc1ccc(S(=O)(=O)Nc2c(C)n(C)n(-c3ccccc3)c2=O)cc1 | 3.98 µM (active) |  |
| O=C(O)CC(c1ccccc1)n1cnnn1 (configuration not stated) |  | -1.31 |
| CCOC(=O)CC1COCCN1C(=O)c1cc(COc2ccc(F)c(F)c2)on1 (configuration not stated) |  | -7.11 |
| COCc1nc2ccccc2n1Cc1ccccc1Br | 2.82 µM (active) |  |
| CC(C)(C)c1ccc(SCCc2ccncc2)cc1 |  | -39.6 |
| CC(=O)Nc1ccc(OCC(O)CN2CCN(c3ccccc3Cl)CC2)cc1 (configuration not stated) |  | -6.58 |
| Cc1ccc(NS(=O)(=O)c2ccc(-c3coc(C)n3)cc2)c(C)c1 |  | 4.83 |
| C[C@@H](C(=O)Nc1ccc2ccccc2c1)[C@@H]1C[C@@]1(C)[C@@H](NC(=O)c1cccnc1)c1ccccc1 | 12.6 µM (active) |  |
| COc1ccc(C(=O)CSc2nnc(-c3ccco3)o2)cc1 |  | -3.53 |
| CCOC(=O)C(Cc1ccc(N)cc1)N1C(=O)c2ccccc2C1=O (configuration not stated) |  | 11.2 |

| Structure (SMILES) | Potency | activity, positive = more growth [%] |
| --- | --- | --- |
| CN(CCO)c1ccc(/C=N/Nc2nncc3ccccc23)cc1 |  | -0.974 |
| COc1ccc(-c2nc(CS(=O)CC(=O)NCc3ccccn3)c(C)o2)cc1 (configuration not stated) | 14.1 µM (active) |  |
| CCC(NC(=O)c1cc(COc2ccc(F)c(F)c2)on1)c1ccncc1 (configuration not stated) |  | -3.92 |
| S=C(Nc1cccc(Cl)c1)Nc1ccc2c(c1)OCCO2 |  | -6.61 |
| COc1ccc(/C=C2\SC(=O)N(CCC(=O)NCCCn3ccnc3)C2=O)cc1 |  | -0.375 |
| COc1ccc(Nc2ncnc3ccc(Br)cc23)c(OC)c1 |  | -47.8 |
| C=CCn1c(C23CC4CC(CC(C4)C2)C3)n[nH]c1=S |  | 20.4 |
| CCc1ccc(OCC2c3cc(OC)c(OC)cc3CCN2C(C)=O)cc1 (configuration not stated) |  | 5.89 |
| COc1ccc(C=C(C#N)C#N)c(CSc2ccccn2)c1 |  | -3.49 |
| CCOc1ccccc1/C=N/Nc1nc2ccccc2o1 |  | -5.44 |
| Cc1ccc(NC(=S)NCCc2ccc(Cl)cc2)c(C)c1 |  | -44.7 |
| C1=C(N2CCOCC2)/C(=C/c2nc3ccccc3[nH]2)CC1 | 3.98 µM (active) |  |
| Oc1ccccc1-c1cc(-c2ccc(Cl)cc2)n[nH]1 |  | -6.76 |
| O=c1cc(O)nc(SCc2ccccc2Cl)[nH]1 | 5.01 µM (active) |  |
| OC(COc1ccc2ccccc2c1)CN1CCOCC1 (configuration not stated) |  | 1.77 |
| COc1ccc(CC(=O)N/N=C/c2cc([N+](=O)[O-])cc(Br)c2O)cc1 |  | 5.43 |
| COC(=O)C1=C(C)NC(=O)NC1/C=C/c1ccccc1 (configuration not stated) |  | -6.7 |
| COc1ccccc1-c1noc(CSc2nc(C)cc(=O)[nH]2)n1 |  | 1.14 |
| Cc1ccc(-n2c(SCC(=O)N3CCC(C(=O)O)CC3)nc3ccccc3c2=O)cc1C |  | 11.5 |
| O=[N+]([O-])c1ccc2c(c1)Nc1nc3ccccc3nc1N2 |  | -62.4 |
| Cc1ccc(-n2c(SCC(=O)NCCC3=CCCCC3)nc3n[nH]c(C)c3c2=N)cc1Cl |  | -0.553 |
| O=C(Nc1ccc(C2CC2(Cl)Cl)cc1)c1cccc([N+](=O)[O-])c1 (configuration not stated) |  | -29.5 |
| O=C(CSc1ccc(-c2ccccn2)nn1)Nc1ccccc1 |  | -103 |
| Cc1ccc(SCC(=O)c2sc(-c3ccccc3)nc2C)cc1 |  | -13.1 |
| CCc1ccc(S(=O)(=O)N/N=C\c2ccc([N+](=O)[O-])o2)cc1 |  | -23.4 |
| CCOc1ccc(Nc2nc(Cl)nc(N3CCN(c4ccc(OC)cc4)CC3)n2)cc1 | 10 µM (active) |  |

Reference: PubChem BioAssay AID2326 (National Center for Advancing Translational Sciences (NCATS), 2010)
